Experimental data published in PubChem BioAssay.
Records with an inconclusive call do not appear. Active and inactive are the calls of the source.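 The calls were made as follows, unless noted: active = inhibition over a set limit, the all-compound mean plus 3 SD, in both replicate runs; inconclusive = over that limit in just one replicate run; inactive = at or under that limit in both runs.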

What was measured:
[1] = Her2 expression decrease, cell viability multiplex – SKBR3 breast tumor cells, AlphaScreen, ATP viability, primary screen (AID 461;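 active = Her2 level under about 52% in both replicate screens, with viability over 70% of control, limit read from the data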;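 as to Her2 level: lower value means less Her2 protein in the cells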;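 as to viability: percent of carrier control wells set as 100% viability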); settings: SKBR3 Her2 protein level, 18-24 h, measured here: SKBR3 viability, ATP luminescence, at 10 µM
[2] = target: Receptor tyrosine-protein kinase erbB-2 (Homo sapiens) (UniProt P04626); assay: as above; settings: 18-24 h, at 10 µM, stronger effect = lower value
Chain of Receptor tyrosine-protein kinase erbB-2 (Homo sapiens) (P04626 whole entry, looked up): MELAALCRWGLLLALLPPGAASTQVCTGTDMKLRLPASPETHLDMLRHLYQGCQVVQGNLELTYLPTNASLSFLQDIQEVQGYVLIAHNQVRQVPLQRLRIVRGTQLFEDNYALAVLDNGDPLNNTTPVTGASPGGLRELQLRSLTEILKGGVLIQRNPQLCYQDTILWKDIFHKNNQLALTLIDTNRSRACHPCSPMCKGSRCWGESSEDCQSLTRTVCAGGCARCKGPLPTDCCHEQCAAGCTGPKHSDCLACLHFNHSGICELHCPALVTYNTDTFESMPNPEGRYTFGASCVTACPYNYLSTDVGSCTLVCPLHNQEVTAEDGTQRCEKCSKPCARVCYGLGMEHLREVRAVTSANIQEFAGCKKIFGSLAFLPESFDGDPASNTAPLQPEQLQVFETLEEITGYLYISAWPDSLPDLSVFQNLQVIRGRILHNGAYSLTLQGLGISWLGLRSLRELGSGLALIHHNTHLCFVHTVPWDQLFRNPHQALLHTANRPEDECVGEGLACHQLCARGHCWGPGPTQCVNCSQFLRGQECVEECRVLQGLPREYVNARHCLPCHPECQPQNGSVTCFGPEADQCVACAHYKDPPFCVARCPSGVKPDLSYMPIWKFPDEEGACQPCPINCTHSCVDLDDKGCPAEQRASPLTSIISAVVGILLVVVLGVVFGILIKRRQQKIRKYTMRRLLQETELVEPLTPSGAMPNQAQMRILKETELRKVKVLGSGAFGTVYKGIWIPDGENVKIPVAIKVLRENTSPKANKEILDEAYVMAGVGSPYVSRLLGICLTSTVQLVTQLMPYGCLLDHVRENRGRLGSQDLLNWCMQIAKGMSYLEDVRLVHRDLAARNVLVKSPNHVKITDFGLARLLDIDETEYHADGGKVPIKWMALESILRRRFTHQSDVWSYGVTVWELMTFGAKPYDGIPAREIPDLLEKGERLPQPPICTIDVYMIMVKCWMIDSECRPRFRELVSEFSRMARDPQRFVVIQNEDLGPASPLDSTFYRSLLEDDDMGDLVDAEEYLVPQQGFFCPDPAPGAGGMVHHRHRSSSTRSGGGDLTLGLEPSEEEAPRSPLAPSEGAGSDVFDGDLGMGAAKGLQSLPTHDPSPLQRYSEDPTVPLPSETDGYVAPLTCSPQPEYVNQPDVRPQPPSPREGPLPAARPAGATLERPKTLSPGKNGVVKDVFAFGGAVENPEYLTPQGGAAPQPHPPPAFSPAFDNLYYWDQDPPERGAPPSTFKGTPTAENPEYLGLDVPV

[3] = reduced viability of SK-BR-3 breast cancer cells – cell-based, 24 h, human, pilot screen (AID 572;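 active = viability at or below 10% of carrier control in both of two separate runs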;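 also: compound exposure lasted between 18 and 24 h rather than exactly 24 h; 100% = carrier-treated control wells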); settings: SK-BR-3 viability, CellTiter-Glo luminescence, at 10 µM, stronger effect = lower value
[4] = HUVEC growth inhibition – cell-based, human, primary screen (AID 575;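 active = viability at or below 30% in both replicate assays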;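 also: 100% = median of untreated cell wells with 0.1% DMSO on each plate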); settings: HUVEC proliferation, CellTiter-Glo luminescence, 72 h; at 10 µM; stronger effect = lower value
[5] = H69AR cell proliferation blockers – human, duplicate replicates, primary screen (AID 580;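 active = viability at or under a set limit in both replicates, limit being median viability minus 3 SD, cut at about 48% in these data, passing the limit was not always enough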;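 also: 100% = mean luminescence of untreated wells and 0% = no signal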); settings: H69AR lung tumor cells viability, ATP luminescence, 72 h; at 10 µM; stronger effect = lower value
[6] = MRP1 drug-resistance reversers in H69AR cells – cell-based, doxorubicin co-treatment, pilot screen (AID 601;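 active = viability loss from added drug above about 55%, and viability with drug at most 40%, in both replicates, limit read from the data, passing the limit was not always enough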); settings: CellTiter-Glo, 72 h, at 10 µM; for differential viability (reversal): stronger effect = higher value
[7] = yeast transport mutant growth inhibition pilot in 384-well plates, post-Golgi transport modulator project (AID 636; in the data active = inhibition above about 31%); settings: absorbance 615 nm, about 18 h, stronger effect = higher value
[8] = growth suppression of yeast trafficking mutant, preliminary HTS, modulators of trafficking downstream of Golgi apparatus project, 1536-format plate, OD 615 nm (AID 637; in the data active = inhibition above about 30%); settings: yeast transport mutant growth, absorbance 615 nm, 18 h; stronger effect = higher value
[9] = S. cerevisiae growth inhibition in permissive medium (OD615), pilot counter-assay for S. cerevisiae lifespan shortening project, permissive growth control (AID 705;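 active = growth inhibition above 25% in both replicates, a cutoff set 3 SD above the mean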); settings: OD615, 24 h, at 10 µM, stronger effect = higher value
[10] = S. cerevisiae growth inhibition in restrictive medium, OD615, pilot screen, restrictive growth control, yeast lifespan reduction project (AID 706;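 active = growth inhibition above a set limit, 3 SD over mean compound inhibition, in both replicates, cut at about 43% in these data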;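 also: modified DeaD lifespan yeast strain shifted to restrictive glucose medium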); settings: OD615, 48 h, at 10 µM, stronger effect = higher value
[11] = doxorubicin toxicity protection in MRP-1 cells – H69AR cells, CellTiter-Glo, duplicate, MRP-1 activator project, pilot screen (AID 807;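 active = viability increase at or above a cutoff of the median across tested compounds plus 3 SD, cut at about 8.5% in these data, passing the limit was not always enough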;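 also: compound pretreatment 18-22 h then 72 h combined with doxorubicin; 0% = doxorubicin alone and 100% = vehicle without doxorubicin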); settings: H69AR viability with doxorubicin, CellTiter-Glo luminescence; at 10 µM; stronger effect = higher value
[12] = viability of HCT116 without oncogenic beta-catenin – human colon tumor cells, pilot screen (AID 823;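 active = cell viability at or below a set limit in both duplicate runs, the limit being the all-compound median minus 4 SD, cut at about 23% in these data, passing the limit was not always enough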;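 also: 0% = wells killed by 20 µM Hyamine and 100% = untreated DMSO cell wells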); settings: HCT116 beta-catenin knockout viability, CellTiter-Glo, 60 h; at 10 µM; stronger effect = lower value
[13] = viability of PTEN-null HCT116 cells – cell-based, HCT116 clonal line, CellTiter-Glo, pilot screen (AID 824;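 active = viability at or below 27.92% in each of two runs, the all-compound median minus 4 SD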;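 also: 0% = 20 µM Hyamine control and 100% = vehicle cell control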); settings: HCT116 PTEN-deleted viability, 60 h, at 10 µM, stronger effect = lower value
[14] = RAM pathway blockade in budding yeast – dse1pr::URA3 reporter, 5-FOA selection, pilot screen (AID 869);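 also: 0% = DMSO wells with no growth and 100% = 10 µM 1-NA-PP1 with full growth; RAM network block rescues cells from 5-FOA so hits raise OD615 growth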; settings: S. cerevisiae dse1pr::URA3 5-FOA growth, OD615, 2 d; at 10 µM; stronger effect = higher value; strain carries analog-sensitive mutant Cbk1 kinase
[15] = RAM signaling pathway blockade in yeast – S. cerevisiae, Pdr1DBD-CYC8 efflux-inhibited sensitized strain, primary screen (AID 1298;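 active = RAM network inhibition above 8.4% in each of two replicates, 3 SD over the compound average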;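 also: 0% = DMSO untreated cells without growth and 100% = 10 µM 1-NA-PP1 full growth; higher means more yeast growth rescued from 5-FOA killing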); settings: S. cerevisiae cbk1-as DSE1-URA3 strain, 5-FOA growth OD615, 2 d; at 50 µM; stronger effect = higher value
[16] = H69AR cells + 2 uM doxorubicin, measured here: viability with 2 uM doxorubicin, stronger effect = lower value
[17] = H69AR cells, compound alone cytotoxicity

SMILES	viability [1]	Her2 level [2]	viability [3]	viability [4]	viability [5]	differential viability (reversal) ([6]; H69AR cells + 2 uM doxorubicin)	viability [6, 16]	viability [6, 17]	inhibition [7]	inhibition [8]	growth inhibition [9]	growth inhibition [10]	viability increase [11]	viability [12]	viability [13]	inhibition [14]	RAM network inhibition [15]
COc1ccc(CCNC(=O)C2(C)CCC(=O)N2Cc2ccc3c(c2)OCO3)cc1OC (stereo not drawn)	77.5%	98% (inactive)	77.5% (inactive)	88.2% (inactive)	92.8% (inactive)	5.6% (inactive)	87.2%	92.8%	-2.69% (inactive)	-5.17% (inactive)	-13.9% (inactive)	-25.8% (inactive)	0.26% (inactive)	102% (inactive)	97.5% (inactive)	0.985% (inactive)	1.36% (inactive)
Cn1c(=O)c2c(nc(CN3CCN(Cc4ccccc4)CC3)n2Cc2cccc(Cl)c2)n(C)c1=O	93.5%	81.5% (inactive)	93.5% (inactive)	69.9% (inactive)	57.7% (inactive)	36.9% (inactive)	20.9%	57.7%	-6.67% (inactive)	5.5% (inactive)	3.47% (inactive)	-0.975% (inactive)	-2.86% (inactive)	60.8% (inactive)	58.7% (inactive)	1% (inactive)	4.53% (inactive)
O=C(NCCOC(=O)C1COc2ccccc2O1)C1COc2ccccc2O1 (stereo not drawn)	92.5%	95% (inactive)	92.5% (inactive)	88.5% (inactive)	103% (inactive)	10.3% (inactive)	92.6%	103%	-6.76% (inactive)	-2.79% (inactive)	-7.82% (inactive)	-1.52% (inactive)	0.34% (inactive)	102% (inactive)	100% (inactive)	0.095% (inactive)	0.89% (inactive)
COc1cccc(C2C(C(=O)c3ccc(C)o3)=C(O)C(=O)N2CCCN(C)C)c1 (stereo not drawn)	99.5%	90.5% (inactive)	99.5% (inactive)	100% (inactive)	108% (inactive)	12.6% (inactive)	95%	108%	-4.73% (inactive)	7.14% (inactive)	-10.7% (inactive)	-11.7% (inactive)	-1.16% (inactive)	102% (inactive)	96.1% (inactive)	-0.125% (inactive)	1.67% (inactive)
c1ccc(CN2CCN(CCCNc3ccc4nnc(-c5ccccc5)n4n3)CC2)cc1	83%	78.5% (inactive)	83% (inactive)	50.2% (inactive)	86.3% (inactive)	55.5% (active)	30.8%	86.3%	0.13% (inactive)	-2.17% (inactive)	-8.05% (inactive)	5.01% (inactive)	-7.78% (inactive)	50% (inactive)	55.5% (inactive)	2.78% (inactive)	3.65% (inactive)
CCN(CC)S(=O)(=O)c1ccc2oc(C(=O)N3CCOCC3)c(C)c2c1	79.5%	101% (inactive)	79.5% (inactive)	106% (inactive)	96.5% (inactive)	-0.525% (inactive)	97%	96.5%	0.67% (inactive)	-4.84% (inactive)	-6.28% (inactive)	-17.5% (inactive)	0.12% (inactive)	93.7% (inactive)	98.8% (inactive)	-0.09% (inactive)	-0.22% (inactive)
CC12CN3CC(C)(CN(C1)C3c1ccc(Cl)cc1Cl)C2=O (stereo not drawn)	97%	102% (inactive)	97% (inactive)	101% (inactive)	80.9% (inactive)	-7.23% (inactive)	88.2%	80.9%	-2.67% (inactive)	-3% (inactive)	-17.2% (inactive)	-1.12% (inactive)	-2.71% (inactive)	93.4% (inactive)	95.3% (inactive)	1.56% (inactive)	-0.11% (inactive)
CCN(CC)CCn1c(=N)n(CCO)c2ccccc21	94.5%	94% (inactive)	94.5% (inactive)	107% (inactive)	101% (inactive)	8.55% (inactive)	92.9%	101%	-5.32% (inactive)	2.33% (inactive)	0.615% (inactive)	1.18% (inactive)	-0.4% (inactive)	101% (inactive)	97.5% (inactive)	0.605% (inactive)	4.92% (inactive)
COCCCN1C(=O)C(=O)/C(=C(/O)c2ccc(OCC(C)C)cc2C)C1c1cccnc1 (stereo not drawn)	109%	110% (inactive)	109% (inactive)	104% (inactive)	98.1% (inactive)	1.47% (inactive)	96.6%	98.1%	-2.21% (inactive)	-2.67% (inactive)	-1.21% (inactive)	15.7% (inactive)	0.13% (inactive)	106% (inactive)	95.6% (inactive)	0.48% (inactive)	2.11% (inactive)
